“And” between values parts separate entries of the source, which are not always exact repeats. Identical values can stand only once. Records with an inconclusive call do not appear. Where a call stands in place of a potency, no number is given. Some structures have more than one record in an assay (separate samples or runs), and their calls can disagree. The source made the active and inactive calls. Calls come from the whole dose curve.
Test: qHTS assay to identify small molecule antagonists of the estrogen receptor alpha (ER-alpha) signaling pathway using the BG1 cell line (AID 743080);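 note: BG1 cells stimulated with 17beta-estradiol alongside compound; nearly all actives have a fitted effect of over 25% in size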
Conditions: BG1Luc4E2 ERE-luciferase antagonist mode, luminescence; series mostly up to 70.3 µM; activity change, negative = inhibition: at the top concentration
Text: National Center for Advancing Translational Sciences [NCATS]
NIH Chemical Genomics Center [NCGC]
U.S. Environmental Protection Agency [EPA]
National Institutes of Environmental Health Sciences [NIEHS]
National Toxicology Program [NTP]
U.S. Food and Drug Administration [FDA]
Estrogen receptor (ER), a nuclear hormone receptor, plays an important role in development, metabolic homeostasis and reproduction. Endocrine disrupting chemicals (EDCs) and their interactions with steroid hormone receptors like ER causes disruption of normal endocrine function. Therefore, it is important to understand the effect of environmental chemicals on the ER signaling pathway. To identify ER antagonists, BG1-Luc-4E2 cell line (provided by Dr. Michael Denison from University of California) has been used to screen the Tox21 10K compound library. BG1Luc4E2 cell line endogenously expresses full-length ER-alpha and is stably transfected with a plasmid containing four estrogen responsive elements (ERE) upstream of a luciferase reporter gene.
Tox21 Assay Protocol Summary:
BG1-Luc-4E2 cells were cultured in phenol red free assay medium containing 10% charcoal stripped FBS for 5 days before the assay was performed. The cells were dispensed at 4,000 cells/4 uL of assay medium per well into white wall/solid-bottom 1536-well plates using a Multidrop Combi (ThermoFisher Scientific, Waltham, MA) dispenser. The assay plates were incubated at a 37C and 5% CO2 for 24 h, and then 23 nL of compounds dissolved in DMSO, positive controls or DMSO only was transferred to the assay plate using a Pintool station (Kalypsys, San Diego, CA), followed by addition of 1 uL of 17beta-estradiol in assay medium using a Flying Reagent Dispenser (Aurora Discovery, San Diego, CA). After the plates were incubated at 37 C and 5% CO2 for 21.5 h, 1 uL of CellTiter-Fluor reagent (Promega, Madison, WI) of measuring cytotoxicity was added using Flying Reagent Dispenser (FRD) to each well. The assay plates were incubated at 37 C and 5% CO2 for additional 30 min and the fluorescence intensity was quantified by a ViewLux plate reader (PerkinElmer, Shelton, CT). For measuring luciferase reporter gene activity, 4 uL of ONE-Glo reagent (Promega) was added to each plate using an FRD and luminescence was quantified by a ViewLux plate reader after 30 min incubation at room temperature.
Potency is the fitted concentration of half-maximal effect.

Compound	Potency	activity change, negative = inhibition
CCOP(=S)(OCC)Oc1cnc2ccccc2n1	inactive	–
BrCCBr	inactive	–
O=NN1CCCC1	inactive	–
CC(Oc1ccc(Cl)cc1Cl)C(=O)O (stereo not given)	inactive	–
CCCCCOC(=O)c1ccccc1C(=O)OCCCCC	–	0.359% (inactive)
CN=C=S	inactive	–
C#CCN(C)[C@H](C)Cc1ccccc1	inactive	–
CCCC1COC(Cn2cncn2)(c2ccc(Cl)cc2Cl)O1 (stereo not given)	27.8 µM (active) and 68.6 µM (active)	–
CC(C)N1C(=O)c2ccccc2NS1(=O)=O	inactive	–
Nc1c(Cl)c(Cl)nc(C(=O)O)c1Cl	inactive	–
CCN(CC)c1ccccc1	inactive	–
CC(C#N)CCC#N (stereo not given)	inactive	–
Cc1ccc(N)cc1N	inactive	–
NCCc1ccc(O)cc1	inactive	–
O=C(NC(=O)c1c(F)cccc1F)Nc1cc(Cl)c(OC(F)(F)C(F)C(F)(F)F)cc1Cl (stereo not given)	–	-22.2% (inactive)
c1ccc(-c2ccccc2)cc1	inactive	–
C1CN2CCN1CC2	inactive	–
Clc1ccc(Cl)cc1	inactive	–
Cc1ccc(N)cc1Cl	inactive	–
CC(=O)C=C(C)C	inactive	–

Compound	Potency	activity change, negative = inhibition
CCCCN(CCCC)SN(C)C(=O)Oc1cccc2c1OC(C)(C)C2	inactive	–
[O-][Cl+2]([O-])O	inactive	–
COc1ccc2c3c1O[C@H]1[C@@H](O)C=C[C@H]4[C@@H](C2)N(C)CC[C@@]341	inactive	–
O=S(=O)(c1ccc(O)cc1)c1ccc(O)cc1	inactive	–
COC(=O)NS(=O)(=O)c1ccc(N)cc1	inactive	–
[N-]=[N+]=[N-]	inactive and 68.6 µM (active)	–
CCOP(OCC)OCC	inactive	–
CCC12COCN1COC2	inactive	–
Cc1cc(-c2cc(C)c(N)c(C)c2)cc(C)c1N	inactive	–
CCNc1nc(NC(C)(C)C)nc(SC)n1	inactive	–
CC(C)NC(=O)N1CC(=O)N(c2cc(Cl)cc(Cl)c2)C1=O	inactive	–
CCCN(CCC)c1c([N+](=O)[O-])cc(C(F)(F)F)cc1[N+](=O)[O-]	inactive	–
CCCCCCCCCl	inactive	–
CCCCOC(=O)c1ccccc1C(=O)OCCCC	inactive	–
COC(=O)c1ccccc1C(=O)OC	inactive	–
O=Cc1cccc(Oc2ccccc2)c1	inactive	–
Cc1cccc([N+](=O)[O-])c1	inactive	–
C=C(C)CCl	inactive	–
C1CC2OC2CC1C1CO1 (stereo not given)	inactive	–
ClCc1cccnc1	inactive	–
